# Measurements reported in article PMC7862700, “An all-to-all approach to the identification of sequence-specific readers for epigenetic DNA modifications on cytosine”.
# How the values were obtained:
# Assay in all cases: DAPPL (digital affinity profiling via proximity ligation, sequencing); 10 mM Tris-HCl pH 7.5, 50 mM NaCl, 1 mM DTT, 4% glycerol, room temperature, 30 min; GST-TFs on glutathione beads, 16-mer random dsDNA library, 0.1% formaldehyde crosslink after washing; high values mean tight binding
# [1] = target: T1, FLI1 (Homo sapiens, UniProt Q01543 1-452); settings: protein: recombinant; tags: N-terminal GST; dsDNA, one strand shown
# T1 sequence: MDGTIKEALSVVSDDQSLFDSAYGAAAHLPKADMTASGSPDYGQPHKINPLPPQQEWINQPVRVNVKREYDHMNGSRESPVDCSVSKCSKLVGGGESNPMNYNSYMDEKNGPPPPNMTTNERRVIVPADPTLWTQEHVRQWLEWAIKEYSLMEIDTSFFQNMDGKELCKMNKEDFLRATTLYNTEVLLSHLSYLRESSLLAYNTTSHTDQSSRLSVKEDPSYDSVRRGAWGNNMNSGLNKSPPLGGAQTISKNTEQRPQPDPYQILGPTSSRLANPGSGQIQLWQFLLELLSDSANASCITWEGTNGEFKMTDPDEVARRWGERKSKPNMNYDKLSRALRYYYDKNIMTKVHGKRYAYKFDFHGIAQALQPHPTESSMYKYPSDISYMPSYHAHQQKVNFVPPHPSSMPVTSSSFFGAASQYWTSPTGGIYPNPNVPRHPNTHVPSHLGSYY
# Summary of the method: (§1)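 GST fusions of human transcription factors were expressed in yeast and captured with glutathione beads. Once given DNA barcodes and pooled alongside a tag-only sample, they were incubated for 30 min at room temperature with 200 nmole of a random double-stranded 16-mer DNA library in Tris/NaCl/DTT/glycerol buffer, then washed, crosslinked (0.1% formaldehyde), proximity-ligated, PCR-amplified and sequenced on an Illumina NextSeq500. The binding signal of each hexamer is its read frequency for a factor divided by its frequency for the tag-only sample.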
# [2] = target: T2, ELK1 (Homo sapiens, UniProt P19419 1-428); settings: protein: recombinant; tags: N-terminal GST; dsDNA, one strand shown
# T2 sequence: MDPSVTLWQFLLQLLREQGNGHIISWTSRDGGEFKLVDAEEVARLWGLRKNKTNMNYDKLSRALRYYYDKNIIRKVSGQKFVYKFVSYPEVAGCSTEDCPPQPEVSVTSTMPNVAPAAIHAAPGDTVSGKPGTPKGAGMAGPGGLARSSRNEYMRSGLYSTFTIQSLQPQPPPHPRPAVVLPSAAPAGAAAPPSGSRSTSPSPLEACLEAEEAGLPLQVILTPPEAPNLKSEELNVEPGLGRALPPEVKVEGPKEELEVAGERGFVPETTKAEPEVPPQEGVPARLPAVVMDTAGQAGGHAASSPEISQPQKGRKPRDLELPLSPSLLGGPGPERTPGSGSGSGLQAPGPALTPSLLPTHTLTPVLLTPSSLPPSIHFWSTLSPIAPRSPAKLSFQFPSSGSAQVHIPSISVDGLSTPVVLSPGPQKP
# Summary of the method: as §1
# [3] = target: T3, GABPA (Homo sapiens, UniProt Q06546 1-454); settings: protein: recombinant; tags: N-terminal GST; dsDNA, one strand shown
# T3 sequence: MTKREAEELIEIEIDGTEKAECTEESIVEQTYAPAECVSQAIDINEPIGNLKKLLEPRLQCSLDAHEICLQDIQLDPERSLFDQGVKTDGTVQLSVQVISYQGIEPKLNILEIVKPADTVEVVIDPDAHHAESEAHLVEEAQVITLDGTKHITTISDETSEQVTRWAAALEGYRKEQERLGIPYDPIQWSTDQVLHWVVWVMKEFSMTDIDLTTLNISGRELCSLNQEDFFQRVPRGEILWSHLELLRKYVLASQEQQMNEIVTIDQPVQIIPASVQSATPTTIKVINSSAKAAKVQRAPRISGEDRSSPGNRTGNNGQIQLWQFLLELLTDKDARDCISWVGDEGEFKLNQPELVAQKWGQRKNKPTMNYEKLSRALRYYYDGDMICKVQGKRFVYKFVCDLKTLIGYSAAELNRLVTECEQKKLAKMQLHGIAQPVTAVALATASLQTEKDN
# Summary of the method: as §1
# [4] = target: T4, ERG (Homo sapiens, UniProt P11308 1-479); settings: protein: recombinant; tags: N-terminal GST; dsDNA, one strand shown
# T4 sequence: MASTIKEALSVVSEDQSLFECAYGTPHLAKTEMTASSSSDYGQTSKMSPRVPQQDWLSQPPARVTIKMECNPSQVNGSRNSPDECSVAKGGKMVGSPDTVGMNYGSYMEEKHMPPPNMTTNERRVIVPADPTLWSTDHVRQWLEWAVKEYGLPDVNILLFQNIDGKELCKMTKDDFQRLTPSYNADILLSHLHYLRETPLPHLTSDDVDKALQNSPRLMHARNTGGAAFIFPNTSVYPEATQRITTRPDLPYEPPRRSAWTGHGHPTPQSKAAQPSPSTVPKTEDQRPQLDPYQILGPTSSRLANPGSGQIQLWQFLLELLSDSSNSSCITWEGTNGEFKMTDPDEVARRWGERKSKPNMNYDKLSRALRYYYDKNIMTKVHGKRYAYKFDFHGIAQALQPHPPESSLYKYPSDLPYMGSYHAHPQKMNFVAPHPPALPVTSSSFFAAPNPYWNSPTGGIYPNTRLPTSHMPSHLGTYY
# Summary of the method: as §1
# [5] = target: ELF1 (Homo sapiens, UniProt P32519 1-619); settings: protein: recombinant; tags: N-terminal GST; dsDNA, one strand shown
# Summary of the method: as §1
# [6] = target: T5, EHF (Homo sapiens, UniProt Q9NZC4 1-300); settings: protein: recombinant; tags: N-terminal GST; dsDNA, one strand shown
# T5 sequence: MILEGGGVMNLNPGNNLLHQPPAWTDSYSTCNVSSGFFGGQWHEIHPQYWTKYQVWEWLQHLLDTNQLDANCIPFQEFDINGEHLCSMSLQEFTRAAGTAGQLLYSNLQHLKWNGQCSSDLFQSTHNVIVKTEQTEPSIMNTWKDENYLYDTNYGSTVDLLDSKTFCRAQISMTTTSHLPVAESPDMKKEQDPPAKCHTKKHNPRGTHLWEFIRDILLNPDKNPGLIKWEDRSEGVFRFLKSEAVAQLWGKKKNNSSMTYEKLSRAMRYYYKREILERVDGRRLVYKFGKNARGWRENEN
# Summary of the method: as §1
# [7] = target: SPI1 (Homo sapiens, UniProt P17947 1-270); settings: protein: recombinant; tags: N-terminal GST; dsDNA, one strand shown
# Summary of the method: as §1
# [8] = target: SPIB (Homo sapiens, UniProt Q01892 1-262); settings: protein: recombinant; tags: N-terminal GST; dsDNA, one strand shown
# Summary of the method: as §1
# [9] = target: T6, ELK3 (Homo sapiens, UniProt P41970 1-407); settings: protein: recombinant; tags: N-terminal GST; dsDNA, one strand shown
# T6 sequence: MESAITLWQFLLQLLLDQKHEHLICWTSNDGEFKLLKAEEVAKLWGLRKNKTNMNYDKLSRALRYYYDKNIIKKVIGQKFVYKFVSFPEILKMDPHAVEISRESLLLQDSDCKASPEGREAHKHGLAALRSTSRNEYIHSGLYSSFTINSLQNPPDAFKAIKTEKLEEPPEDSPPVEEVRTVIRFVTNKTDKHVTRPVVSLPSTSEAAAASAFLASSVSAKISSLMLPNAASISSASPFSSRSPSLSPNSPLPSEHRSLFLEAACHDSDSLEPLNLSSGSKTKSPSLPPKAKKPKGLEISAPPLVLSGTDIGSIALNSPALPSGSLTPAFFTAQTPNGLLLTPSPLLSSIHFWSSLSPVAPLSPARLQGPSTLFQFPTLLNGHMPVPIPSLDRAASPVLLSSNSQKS
# Summary of the method: as §1
# [10] = target: T7, FEV (Homo sapiens, UniProt Q99581 1-238); settings: protein: recombinant; tags: N-terminal GST; dsDNA, one strand shown
# T7 sequence: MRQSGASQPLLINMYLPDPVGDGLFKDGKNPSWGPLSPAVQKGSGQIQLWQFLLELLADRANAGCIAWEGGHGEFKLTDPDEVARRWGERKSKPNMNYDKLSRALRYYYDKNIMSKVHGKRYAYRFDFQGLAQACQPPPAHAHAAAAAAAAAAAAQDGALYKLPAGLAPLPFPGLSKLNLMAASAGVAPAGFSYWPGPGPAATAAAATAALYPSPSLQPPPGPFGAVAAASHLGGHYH
# Summary of the method: as §1
# [11] = target: ETV5 (Homo sapiens, UniProt P41161 1-510); settings: protein: recombinant; tags: N-terminal GST; dsDNA, one strand shown
# Summary of the method: as §1
# [12] = target: HSF1 (Homo sapiens, UniProt Q00613 1-529); settings: protein: recombinant; tags: N-terminal GST; chain copies: 3; dsDNA, one strand shown
# Summary of the method: as §1
# [13] = target: T8, SPIC (Homo sapiens, UniProt Q8N5J4 1-248); settings: protein: recombinant; tags: N-terminal GST; dsDNA, one strand shown
# T8 sequence: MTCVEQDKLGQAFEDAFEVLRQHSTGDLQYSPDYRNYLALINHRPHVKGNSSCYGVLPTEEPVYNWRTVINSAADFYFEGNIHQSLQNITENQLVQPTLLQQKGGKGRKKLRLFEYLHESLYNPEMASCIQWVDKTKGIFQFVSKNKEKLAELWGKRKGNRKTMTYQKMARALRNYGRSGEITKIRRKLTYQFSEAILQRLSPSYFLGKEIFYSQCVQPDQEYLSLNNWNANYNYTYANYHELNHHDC
# Summary of the method: as §1
# [14] = target: ELF4 (Homo sapiens, UniProt Q99607 1-663); settings: protein: recombinant; tags: N-terminal GST; dsDNA, one strand shown
# Summary of the method: as §1
# [15] = target: T9, ELK4 (Homo sapiens, UniProt P28324-2 1-405); settings: protein: recombinant; tags: N-terminal GST; dsDNA, one strand shown
# T9 sequence: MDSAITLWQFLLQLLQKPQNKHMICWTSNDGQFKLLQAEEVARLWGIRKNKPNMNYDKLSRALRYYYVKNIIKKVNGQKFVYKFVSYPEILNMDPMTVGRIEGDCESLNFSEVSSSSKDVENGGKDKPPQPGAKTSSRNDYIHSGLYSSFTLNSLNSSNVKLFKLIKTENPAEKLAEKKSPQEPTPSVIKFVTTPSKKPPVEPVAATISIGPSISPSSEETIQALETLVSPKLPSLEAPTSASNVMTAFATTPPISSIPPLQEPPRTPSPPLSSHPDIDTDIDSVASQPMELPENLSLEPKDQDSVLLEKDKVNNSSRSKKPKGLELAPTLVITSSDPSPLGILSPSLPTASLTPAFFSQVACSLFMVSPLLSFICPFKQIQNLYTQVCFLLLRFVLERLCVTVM
# Summary of the method: as §1
# [16] = target: T10, ETV2 (Homo sapiens, UniProt O00321 1-342); settings: protein: recombinant; tags: N-terminal GST; dsDNA, one strand shown
# T10 sequence: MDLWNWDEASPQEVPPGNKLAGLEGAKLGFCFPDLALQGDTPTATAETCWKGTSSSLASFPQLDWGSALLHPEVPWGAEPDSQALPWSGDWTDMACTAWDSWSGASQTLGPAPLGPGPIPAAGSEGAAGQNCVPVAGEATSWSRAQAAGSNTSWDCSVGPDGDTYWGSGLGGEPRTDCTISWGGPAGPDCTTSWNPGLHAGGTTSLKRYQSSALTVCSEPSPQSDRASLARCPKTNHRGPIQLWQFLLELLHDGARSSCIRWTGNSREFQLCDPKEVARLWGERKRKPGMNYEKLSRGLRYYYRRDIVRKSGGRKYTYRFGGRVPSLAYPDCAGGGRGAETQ
# Summary of the method: as §1
# [17] = target: T11, ELF3 (Homo sapiens, UniProt P78545 1-371); settings: protein: recombinant; tags: N-terminal GST; dsDNA, one strand shown
# T11 sequence: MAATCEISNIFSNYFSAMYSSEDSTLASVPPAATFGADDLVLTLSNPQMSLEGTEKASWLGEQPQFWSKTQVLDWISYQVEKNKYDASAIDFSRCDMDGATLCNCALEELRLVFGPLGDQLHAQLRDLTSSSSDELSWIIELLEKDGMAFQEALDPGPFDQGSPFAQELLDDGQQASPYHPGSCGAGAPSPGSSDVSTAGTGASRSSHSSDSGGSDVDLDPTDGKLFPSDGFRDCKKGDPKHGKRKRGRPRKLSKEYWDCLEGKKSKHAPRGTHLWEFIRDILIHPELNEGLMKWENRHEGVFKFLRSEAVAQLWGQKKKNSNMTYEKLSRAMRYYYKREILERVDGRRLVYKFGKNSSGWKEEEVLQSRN
# Summary of the method: as §1
# [18] = target: CRX (Homo sapiens, UniProt O43186 1-299); settings: protein: recombinant; tags: N-terminal GST; dsDNA, one strand shown
# Summary of the method: as §1
# [19] = target: ETV1 (Homo sapiens, UniProt P50549 1-477); settings: protein: recombinant; tags: N-terminal GST; dsDNA, one strand shown
# Summary of the method: as §1
# Chain of SPIB (Q01892 whole entry): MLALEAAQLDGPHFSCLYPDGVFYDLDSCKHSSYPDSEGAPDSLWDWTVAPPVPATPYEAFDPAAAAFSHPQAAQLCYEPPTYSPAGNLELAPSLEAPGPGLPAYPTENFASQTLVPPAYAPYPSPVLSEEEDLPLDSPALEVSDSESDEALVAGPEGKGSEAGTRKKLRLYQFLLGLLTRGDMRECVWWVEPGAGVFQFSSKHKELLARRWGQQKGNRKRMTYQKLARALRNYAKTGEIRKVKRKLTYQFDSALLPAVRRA
# Chain of ETV5 (P41161 whole entry): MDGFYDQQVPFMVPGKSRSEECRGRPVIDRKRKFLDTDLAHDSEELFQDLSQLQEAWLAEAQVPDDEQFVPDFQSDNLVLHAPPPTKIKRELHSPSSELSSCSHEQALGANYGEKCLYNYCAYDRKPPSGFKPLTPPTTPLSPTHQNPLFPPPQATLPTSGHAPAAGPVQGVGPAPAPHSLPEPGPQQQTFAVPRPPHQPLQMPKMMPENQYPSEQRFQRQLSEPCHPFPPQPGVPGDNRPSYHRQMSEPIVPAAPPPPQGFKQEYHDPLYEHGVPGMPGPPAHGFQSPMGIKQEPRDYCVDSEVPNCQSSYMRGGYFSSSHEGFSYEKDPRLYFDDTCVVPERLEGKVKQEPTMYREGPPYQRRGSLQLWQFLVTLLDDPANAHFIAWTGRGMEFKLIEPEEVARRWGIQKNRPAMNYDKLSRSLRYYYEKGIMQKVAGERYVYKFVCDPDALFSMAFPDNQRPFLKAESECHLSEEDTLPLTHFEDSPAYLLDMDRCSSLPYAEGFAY
# Chain of CRX (O43186 whole entry): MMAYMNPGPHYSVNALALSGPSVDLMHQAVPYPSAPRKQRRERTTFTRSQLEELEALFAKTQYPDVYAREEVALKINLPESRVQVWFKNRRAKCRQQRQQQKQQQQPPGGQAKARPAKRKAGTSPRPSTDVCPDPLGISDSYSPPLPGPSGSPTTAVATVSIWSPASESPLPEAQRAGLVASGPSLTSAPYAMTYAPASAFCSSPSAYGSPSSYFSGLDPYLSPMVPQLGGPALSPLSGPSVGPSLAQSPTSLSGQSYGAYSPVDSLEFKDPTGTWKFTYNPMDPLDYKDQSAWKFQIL
# Chain of ETV1 (P50549 whole entry): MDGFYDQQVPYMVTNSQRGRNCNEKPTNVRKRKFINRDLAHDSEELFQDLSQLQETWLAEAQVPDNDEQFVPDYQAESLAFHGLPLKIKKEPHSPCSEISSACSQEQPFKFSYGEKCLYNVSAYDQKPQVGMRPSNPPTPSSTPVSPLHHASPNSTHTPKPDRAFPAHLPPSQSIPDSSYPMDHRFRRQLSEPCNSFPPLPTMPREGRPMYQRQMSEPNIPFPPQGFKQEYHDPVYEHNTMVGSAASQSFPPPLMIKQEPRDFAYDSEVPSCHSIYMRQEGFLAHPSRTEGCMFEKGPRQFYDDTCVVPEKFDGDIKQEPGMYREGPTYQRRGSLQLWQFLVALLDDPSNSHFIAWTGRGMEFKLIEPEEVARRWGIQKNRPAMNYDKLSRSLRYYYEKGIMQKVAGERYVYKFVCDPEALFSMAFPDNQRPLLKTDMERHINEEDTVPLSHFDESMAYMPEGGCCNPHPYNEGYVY
# Chain of HSF1 (Q00613 whole entry): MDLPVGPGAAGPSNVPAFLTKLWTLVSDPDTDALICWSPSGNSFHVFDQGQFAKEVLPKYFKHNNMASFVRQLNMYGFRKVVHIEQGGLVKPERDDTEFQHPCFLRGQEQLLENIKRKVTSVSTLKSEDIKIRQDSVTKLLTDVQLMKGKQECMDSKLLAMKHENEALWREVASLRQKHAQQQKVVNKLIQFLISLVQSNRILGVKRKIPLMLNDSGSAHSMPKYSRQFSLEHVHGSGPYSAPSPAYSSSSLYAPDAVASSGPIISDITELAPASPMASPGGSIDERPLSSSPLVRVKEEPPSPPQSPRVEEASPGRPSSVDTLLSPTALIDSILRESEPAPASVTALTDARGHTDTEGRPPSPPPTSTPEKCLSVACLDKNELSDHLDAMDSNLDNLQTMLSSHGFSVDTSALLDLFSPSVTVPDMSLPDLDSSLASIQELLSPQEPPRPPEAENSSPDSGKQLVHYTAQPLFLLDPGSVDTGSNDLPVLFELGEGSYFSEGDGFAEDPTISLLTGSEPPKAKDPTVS
# Chain of ELF4 (Q99607 whole entry): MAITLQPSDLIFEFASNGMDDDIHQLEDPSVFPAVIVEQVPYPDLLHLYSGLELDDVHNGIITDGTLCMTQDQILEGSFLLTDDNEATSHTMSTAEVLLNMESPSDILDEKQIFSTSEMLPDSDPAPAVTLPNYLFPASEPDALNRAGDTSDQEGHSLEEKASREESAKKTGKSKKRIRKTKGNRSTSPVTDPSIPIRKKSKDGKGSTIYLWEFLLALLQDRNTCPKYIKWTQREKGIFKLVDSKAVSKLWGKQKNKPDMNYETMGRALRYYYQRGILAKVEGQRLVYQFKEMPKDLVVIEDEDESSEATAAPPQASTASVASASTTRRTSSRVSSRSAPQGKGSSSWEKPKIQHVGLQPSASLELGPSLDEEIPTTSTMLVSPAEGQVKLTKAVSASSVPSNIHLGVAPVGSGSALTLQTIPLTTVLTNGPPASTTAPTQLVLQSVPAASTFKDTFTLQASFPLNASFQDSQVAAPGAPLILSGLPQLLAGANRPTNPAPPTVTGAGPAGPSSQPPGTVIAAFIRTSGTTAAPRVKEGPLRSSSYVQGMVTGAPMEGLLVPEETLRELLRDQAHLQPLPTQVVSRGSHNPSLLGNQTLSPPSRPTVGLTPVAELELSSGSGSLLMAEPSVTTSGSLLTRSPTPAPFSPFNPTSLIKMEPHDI
# Chain of ELF1 (P32519 whole entry): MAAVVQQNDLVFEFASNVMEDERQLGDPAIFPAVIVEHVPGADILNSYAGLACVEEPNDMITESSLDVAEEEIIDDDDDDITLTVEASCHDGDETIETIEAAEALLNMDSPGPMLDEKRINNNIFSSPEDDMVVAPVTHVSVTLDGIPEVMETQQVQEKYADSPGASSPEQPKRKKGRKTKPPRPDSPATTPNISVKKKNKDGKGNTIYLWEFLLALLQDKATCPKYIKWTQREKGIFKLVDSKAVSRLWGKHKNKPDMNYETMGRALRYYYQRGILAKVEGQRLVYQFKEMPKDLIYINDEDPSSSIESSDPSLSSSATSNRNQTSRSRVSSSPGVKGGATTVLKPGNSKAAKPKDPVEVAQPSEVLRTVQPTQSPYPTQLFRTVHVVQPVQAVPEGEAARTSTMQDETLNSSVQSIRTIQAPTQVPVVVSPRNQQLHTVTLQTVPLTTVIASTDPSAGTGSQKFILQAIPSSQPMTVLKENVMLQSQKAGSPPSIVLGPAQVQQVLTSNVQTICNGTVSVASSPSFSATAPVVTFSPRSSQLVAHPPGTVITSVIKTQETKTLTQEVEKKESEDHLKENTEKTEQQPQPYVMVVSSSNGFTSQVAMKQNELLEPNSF
sequence,measurement,setting,value
AAATCC,binding signal,[1],"1.54 fold enrichment (6-mer frequency, TF over GST control)"
same,binding signal,[2],"1.66 fold enrichment (6-mer frequency, TF over GST control)"
same,binding signal,[3],"1.5 fold enrichment (6-mer frequency, TF over GST control)"
same,binding signal,[4],"1.81 fold enrichment (6-mer frequency, TF over GST control)"
same,binding signal,[5],"1.59 fold enrichment (6-mer frequency, TF over GST control)"
same,binding signal,[6],"1.58 fold enrichment (6-mer frequency, TF over GST control)"
same,binding signal,[7],"1.5 fold enrichment (6-mer frequency, TF over GST control)"
same,binding signal,[8],"1.65 fold enrichment (6-mer frequency, TF over GST control)"
same,binding signal,[9],"1.53 fold enrichment (6-mer frequency, TF over GST control)"
same,binding signal,[10],"2.56 fold enrichment (6-mer frequency, TF over GST control)"
same,binding signal,[11],"1.64 fold enrichment (6-mer frequency, TF over GST control)"
same,binding signal,[12],"1.9 fold enrichment (6-mer frequency, TF over GST control)"
same,binding signal,[13],"1.5 fold enrichment (6-mer frequency, TF over GST control)"
same,binding signal,[14],"1.51 fold enrichment (6-mer frequency, TF over GST control)"
same,binding signal,[15],"1.47 fold enrichment (6-mer frequency, TF over GST control)"
same,binding signal,[16],"1.45 fold enrichment (6-mer frequency, TF over GST control)"
same,binding signal,[17],"1.34 fold enrichment (6-mer frequency, TF over GST control)"
same,binding signal,[18],"2.53 fold enrichment (6-mer frequency, TF over GST control)"
same,binding signal,[19],"1.58 fold enrichment (6-mer frequency, TF over GST control)"
